# Laboratory results taken from paper PMC7862700, “An all-to-all approach to the identification of sequence-specific readers for epigenetic DNA modifications on cytosine”.
# Experiments:
# Assay in all cases: DAPPL (digital affinity profiling via proximity ligation, sequencing); 10 mM Tris-HCl pH 7.5, 50 mM NaCl, 1 mM DTT, 4% glycerol, room temperature, 30 min; GST-TFs on glutathione beads, 16-mer random dsDNA library, 0.1% formaldehyde crosslink after washing; high values mean tight binding
# Settings in all cases: protein: recombinant; tags: N-terminal GST; dsDNA, one strand shown
# ELK1 = molecular target: T1, ELK1 (Homo sapiens, UniProt P19419 1-428)
# T1 sequence: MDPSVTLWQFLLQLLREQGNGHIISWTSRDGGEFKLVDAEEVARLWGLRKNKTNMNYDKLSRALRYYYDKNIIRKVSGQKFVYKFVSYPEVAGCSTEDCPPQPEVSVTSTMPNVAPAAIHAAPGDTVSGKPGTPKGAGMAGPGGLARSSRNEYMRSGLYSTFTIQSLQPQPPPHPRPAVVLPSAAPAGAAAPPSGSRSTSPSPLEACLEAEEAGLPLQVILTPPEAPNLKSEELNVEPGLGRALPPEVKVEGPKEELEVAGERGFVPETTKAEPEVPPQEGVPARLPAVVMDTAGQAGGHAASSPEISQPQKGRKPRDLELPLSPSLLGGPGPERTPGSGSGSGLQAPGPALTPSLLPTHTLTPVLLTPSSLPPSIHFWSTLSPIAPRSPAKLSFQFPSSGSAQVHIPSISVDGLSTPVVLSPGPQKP
# Outline: (§1)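 Human transcription factors fused to GST were expressed in yeast, captured on glutathione beads, given DNA barcodes and pooled with a GST-only negative control. Pools were incubated with 200 nmole of a 16-mer random double-stranded DNA library in Tris/NaCl/DTT/glycerol buffer at room temperature for 30 min. They were then washed, crosslinked with 0.1% formaldehyde, proximity-ligated (BsaI/T4 ligase, 1 h, 37 °C), PCR-amplified and sequenced on an Illumina NextSeq500. Binding signal is each 6-mer's read frequency for a factor divided by its frequency for the GST control.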
# ERG = molecular target: T2, ERG (Homo sapiens, UniProt P11308 1-479)
# T2 sequence: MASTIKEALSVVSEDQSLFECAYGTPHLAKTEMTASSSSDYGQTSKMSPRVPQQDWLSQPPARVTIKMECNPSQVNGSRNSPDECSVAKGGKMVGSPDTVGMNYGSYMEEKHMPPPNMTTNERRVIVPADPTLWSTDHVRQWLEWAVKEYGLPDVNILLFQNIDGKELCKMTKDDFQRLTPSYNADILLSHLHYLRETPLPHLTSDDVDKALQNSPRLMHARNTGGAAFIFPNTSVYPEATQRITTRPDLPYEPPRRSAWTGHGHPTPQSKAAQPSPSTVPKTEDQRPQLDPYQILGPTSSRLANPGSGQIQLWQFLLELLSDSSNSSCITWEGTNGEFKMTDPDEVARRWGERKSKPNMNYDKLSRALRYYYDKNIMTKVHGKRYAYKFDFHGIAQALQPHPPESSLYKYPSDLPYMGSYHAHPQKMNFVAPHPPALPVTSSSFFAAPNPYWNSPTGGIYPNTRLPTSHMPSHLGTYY
# Outline: as §1
# EHF = molecular target: T3, EHF (Homo sapiens, UniProt Q9NZC4 1-300)
# T3 sequence: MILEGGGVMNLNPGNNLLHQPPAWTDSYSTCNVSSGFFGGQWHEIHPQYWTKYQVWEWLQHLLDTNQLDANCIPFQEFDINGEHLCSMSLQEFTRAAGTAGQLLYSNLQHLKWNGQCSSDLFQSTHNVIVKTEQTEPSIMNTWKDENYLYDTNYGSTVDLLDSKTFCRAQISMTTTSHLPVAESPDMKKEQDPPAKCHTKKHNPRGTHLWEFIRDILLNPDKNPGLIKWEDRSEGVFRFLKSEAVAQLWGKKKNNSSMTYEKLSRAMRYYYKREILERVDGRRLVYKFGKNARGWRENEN
# Outline: as §1
# ETV5 = ETV5 (Homo sapiens, UniProt P41161 1-510)
# ETV5, sequence (P41161 whole entry): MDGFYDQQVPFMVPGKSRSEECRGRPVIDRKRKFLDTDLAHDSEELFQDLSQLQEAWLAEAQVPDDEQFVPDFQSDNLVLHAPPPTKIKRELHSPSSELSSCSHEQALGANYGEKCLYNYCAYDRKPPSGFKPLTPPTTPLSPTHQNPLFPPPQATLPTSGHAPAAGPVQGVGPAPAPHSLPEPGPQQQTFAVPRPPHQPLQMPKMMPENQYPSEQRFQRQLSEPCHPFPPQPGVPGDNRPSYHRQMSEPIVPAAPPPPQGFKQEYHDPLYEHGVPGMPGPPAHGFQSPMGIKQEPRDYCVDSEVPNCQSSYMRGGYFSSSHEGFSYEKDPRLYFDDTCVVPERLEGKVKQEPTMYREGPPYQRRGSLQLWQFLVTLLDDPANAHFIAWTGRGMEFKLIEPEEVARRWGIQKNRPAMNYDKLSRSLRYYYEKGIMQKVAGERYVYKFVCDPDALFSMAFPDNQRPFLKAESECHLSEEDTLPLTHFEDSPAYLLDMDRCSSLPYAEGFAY
# Outline: as §1
# ELF4 = ELF4 (Homo sapiens, UniProt Q99607 1-663)
# ELF4, sequence (Q99607 whole entry): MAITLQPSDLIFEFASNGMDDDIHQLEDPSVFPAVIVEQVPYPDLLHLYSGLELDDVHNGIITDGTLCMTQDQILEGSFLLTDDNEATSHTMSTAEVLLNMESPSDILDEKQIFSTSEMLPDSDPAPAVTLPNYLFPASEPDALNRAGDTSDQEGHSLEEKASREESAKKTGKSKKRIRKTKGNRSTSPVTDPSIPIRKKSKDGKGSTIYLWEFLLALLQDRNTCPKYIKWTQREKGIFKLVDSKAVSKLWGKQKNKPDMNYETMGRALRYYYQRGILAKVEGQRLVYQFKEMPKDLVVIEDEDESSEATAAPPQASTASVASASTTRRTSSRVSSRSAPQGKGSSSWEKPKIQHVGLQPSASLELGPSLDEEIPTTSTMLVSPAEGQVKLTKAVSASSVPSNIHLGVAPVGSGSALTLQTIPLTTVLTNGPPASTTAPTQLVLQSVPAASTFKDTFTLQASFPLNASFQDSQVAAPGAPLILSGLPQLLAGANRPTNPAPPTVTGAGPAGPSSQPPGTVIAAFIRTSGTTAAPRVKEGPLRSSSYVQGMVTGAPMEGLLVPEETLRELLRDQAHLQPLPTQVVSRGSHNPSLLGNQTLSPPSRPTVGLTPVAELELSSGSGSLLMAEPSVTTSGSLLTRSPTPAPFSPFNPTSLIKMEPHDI
# Outline: as §1
# ELK4 = molecular target: T4, ELK4 (Homo sapiens, UniProt P28324-2 1-405)
# T4 sequence: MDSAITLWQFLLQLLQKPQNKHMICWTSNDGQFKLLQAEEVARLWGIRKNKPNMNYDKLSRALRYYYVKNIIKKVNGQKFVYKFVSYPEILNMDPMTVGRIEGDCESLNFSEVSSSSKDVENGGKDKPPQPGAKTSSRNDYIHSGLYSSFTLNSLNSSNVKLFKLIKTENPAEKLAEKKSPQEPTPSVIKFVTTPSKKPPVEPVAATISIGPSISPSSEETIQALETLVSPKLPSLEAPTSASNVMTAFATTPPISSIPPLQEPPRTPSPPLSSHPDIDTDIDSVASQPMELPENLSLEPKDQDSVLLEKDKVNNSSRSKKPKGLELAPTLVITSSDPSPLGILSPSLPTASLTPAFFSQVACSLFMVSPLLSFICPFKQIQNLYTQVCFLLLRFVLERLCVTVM
# Outline: as §1
# ELF3 = molecular target: T5, ELF3 (Homo sapiens, UniProt P78545 1-371)
# T5 sequence: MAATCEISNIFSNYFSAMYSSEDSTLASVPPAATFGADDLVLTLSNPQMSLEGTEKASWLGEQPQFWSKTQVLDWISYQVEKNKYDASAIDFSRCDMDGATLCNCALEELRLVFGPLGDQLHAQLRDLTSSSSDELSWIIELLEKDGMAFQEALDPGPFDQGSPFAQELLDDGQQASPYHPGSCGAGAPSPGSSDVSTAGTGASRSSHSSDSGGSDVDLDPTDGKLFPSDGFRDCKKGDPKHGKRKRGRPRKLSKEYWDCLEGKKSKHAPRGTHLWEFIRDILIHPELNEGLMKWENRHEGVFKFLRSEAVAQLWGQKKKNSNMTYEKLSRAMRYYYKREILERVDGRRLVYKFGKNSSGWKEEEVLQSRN
# Outline: as §1
# ERF = molecular target: T6, ERF (Homo sapiens, UniProt P50548 1-548)
# T6 sequence: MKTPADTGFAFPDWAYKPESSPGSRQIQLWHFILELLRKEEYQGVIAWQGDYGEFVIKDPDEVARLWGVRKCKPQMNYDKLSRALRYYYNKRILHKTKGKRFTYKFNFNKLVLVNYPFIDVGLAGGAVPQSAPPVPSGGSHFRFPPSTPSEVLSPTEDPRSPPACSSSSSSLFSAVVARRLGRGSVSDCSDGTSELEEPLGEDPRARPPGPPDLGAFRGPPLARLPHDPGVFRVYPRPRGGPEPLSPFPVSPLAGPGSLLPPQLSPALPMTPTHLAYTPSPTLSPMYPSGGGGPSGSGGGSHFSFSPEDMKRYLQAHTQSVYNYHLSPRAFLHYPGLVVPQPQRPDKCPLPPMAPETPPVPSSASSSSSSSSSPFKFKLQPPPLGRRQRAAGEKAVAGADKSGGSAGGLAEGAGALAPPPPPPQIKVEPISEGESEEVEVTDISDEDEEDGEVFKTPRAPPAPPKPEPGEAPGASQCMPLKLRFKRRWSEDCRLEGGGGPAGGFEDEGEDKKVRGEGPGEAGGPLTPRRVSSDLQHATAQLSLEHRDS
# Outline: as §1
# ETV3L = molecular target: T7, ETV3L (Homo sapiens, UniProt Q6ZN32 1-361)
# T7 sequence: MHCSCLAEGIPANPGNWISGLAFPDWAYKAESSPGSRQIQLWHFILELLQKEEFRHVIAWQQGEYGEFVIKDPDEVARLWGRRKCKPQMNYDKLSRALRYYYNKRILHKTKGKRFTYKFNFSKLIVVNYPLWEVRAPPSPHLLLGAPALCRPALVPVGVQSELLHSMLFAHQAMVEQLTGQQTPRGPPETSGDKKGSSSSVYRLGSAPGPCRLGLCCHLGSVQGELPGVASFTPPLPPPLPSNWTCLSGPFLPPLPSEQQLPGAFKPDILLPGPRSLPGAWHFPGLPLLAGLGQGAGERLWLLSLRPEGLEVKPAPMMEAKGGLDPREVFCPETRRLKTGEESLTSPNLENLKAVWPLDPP
# Outline: as §1
# ETS2 = molecular target: T8, ETS2 (Homo sapiens, UniProt P15036 1-469)
# T8 sequence: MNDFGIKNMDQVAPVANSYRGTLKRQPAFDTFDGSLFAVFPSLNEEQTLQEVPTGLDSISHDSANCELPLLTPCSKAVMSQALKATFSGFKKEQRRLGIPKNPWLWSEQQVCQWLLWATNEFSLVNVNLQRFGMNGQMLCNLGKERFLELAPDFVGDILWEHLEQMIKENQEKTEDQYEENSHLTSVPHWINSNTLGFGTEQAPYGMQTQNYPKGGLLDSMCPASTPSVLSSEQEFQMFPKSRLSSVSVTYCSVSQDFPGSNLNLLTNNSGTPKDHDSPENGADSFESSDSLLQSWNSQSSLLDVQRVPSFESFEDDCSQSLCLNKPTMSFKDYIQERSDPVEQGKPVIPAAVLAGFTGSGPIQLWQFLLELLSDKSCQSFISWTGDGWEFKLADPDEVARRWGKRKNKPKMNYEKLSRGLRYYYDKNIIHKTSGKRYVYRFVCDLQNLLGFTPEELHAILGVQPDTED
# Outline: as §1
# SPDEF = molecular target: T9, SPDEF (Homo sapiens, UniProt O95238 1-335)
# T9 sequence: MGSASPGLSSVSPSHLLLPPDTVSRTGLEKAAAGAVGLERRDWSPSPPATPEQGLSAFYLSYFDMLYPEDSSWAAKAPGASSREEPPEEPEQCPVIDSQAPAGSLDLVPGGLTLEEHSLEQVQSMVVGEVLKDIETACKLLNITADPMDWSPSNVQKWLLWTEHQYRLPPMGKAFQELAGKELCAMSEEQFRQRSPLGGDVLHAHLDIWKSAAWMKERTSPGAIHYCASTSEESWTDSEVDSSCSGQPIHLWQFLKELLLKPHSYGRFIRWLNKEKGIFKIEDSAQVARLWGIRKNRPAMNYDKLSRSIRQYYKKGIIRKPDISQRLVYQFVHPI
# Outline: as §1
# ETV3 = molecular target: T10, ETV3 (Homo sapiens, UniProt P41162-2 1-143)
# T10 sequence: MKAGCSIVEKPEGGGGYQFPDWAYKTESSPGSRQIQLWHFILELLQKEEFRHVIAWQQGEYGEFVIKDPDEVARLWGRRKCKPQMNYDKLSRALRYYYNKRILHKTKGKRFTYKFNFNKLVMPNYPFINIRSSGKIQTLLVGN
# Outline: as §1
# ETV6 = ETV6 (Homo sapiens, UniProt P41212 1-452)
# ETV6, sequence (P41212 whole entry): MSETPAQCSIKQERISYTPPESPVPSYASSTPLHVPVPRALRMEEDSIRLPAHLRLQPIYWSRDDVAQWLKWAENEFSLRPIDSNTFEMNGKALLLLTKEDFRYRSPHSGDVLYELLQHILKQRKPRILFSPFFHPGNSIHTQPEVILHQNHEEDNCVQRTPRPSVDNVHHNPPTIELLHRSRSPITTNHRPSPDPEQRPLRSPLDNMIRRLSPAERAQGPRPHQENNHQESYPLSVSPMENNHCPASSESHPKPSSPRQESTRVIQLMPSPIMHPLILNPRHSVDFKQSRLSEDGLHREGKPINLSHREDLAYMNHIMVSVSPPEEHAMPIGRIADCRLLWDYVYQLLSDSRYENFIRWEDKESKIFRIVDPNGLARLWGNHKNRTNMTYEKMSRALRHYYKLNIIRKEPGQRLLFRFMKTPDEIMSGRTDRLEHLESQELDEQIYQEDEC
# Outline: as §1
# ELF1 = ELF1 (Homo sapiens, UniProt P32519 1-619)
# ELF1, sequence (P32519 whole entry): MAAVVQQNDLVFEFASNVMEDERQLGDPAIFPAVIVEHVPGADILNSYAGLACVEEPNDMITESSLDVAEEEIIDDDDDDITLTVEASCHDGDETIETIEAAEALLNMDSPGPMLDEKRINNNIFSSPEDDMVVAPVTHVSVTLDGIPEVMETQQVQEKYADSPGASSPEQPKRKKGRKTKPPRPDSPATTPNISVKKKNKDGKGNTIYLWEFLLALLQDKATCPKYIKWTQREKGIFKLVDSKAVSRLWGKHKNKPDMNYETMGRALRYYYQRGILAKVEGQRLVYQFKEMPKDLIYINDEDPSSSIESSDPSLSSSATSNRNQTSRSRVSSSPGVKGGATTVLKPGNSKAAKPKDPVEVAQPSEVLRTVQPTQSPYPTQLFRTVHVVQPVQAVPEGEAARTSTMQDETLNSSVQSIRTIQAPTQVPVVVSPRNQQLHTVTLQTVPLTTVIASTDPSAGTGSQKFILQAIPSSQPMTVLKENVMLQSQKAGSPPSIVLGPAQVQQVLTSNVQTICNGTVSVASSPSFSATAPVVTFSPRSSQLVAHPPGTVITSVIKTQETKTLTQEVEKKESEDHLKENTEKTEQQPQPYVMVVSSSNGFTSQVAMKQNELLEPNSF
# Outline: as §1
# SPIB = SPIB (Homo sapiens, UniProt Q01892 1-262)
# SPIB, sequence (Q01892 whole entry): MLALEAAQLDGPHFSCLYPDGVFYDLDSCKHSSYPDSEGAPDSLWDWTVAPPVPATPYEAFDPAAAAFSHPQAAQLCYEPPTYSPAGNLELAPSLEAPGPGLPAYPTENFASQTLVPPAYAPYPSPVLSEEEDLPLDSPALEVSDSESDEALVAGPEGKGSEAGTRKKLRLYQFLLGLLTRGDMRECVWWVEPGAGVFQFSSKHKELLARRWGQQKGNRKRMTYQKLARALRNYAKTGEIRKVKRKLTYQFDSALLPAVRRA
# Outline: as §1
# FEV = molecular target: T11, FEV (Homo sapiens, UniProt Q99581 1-238)
# T11 sequence: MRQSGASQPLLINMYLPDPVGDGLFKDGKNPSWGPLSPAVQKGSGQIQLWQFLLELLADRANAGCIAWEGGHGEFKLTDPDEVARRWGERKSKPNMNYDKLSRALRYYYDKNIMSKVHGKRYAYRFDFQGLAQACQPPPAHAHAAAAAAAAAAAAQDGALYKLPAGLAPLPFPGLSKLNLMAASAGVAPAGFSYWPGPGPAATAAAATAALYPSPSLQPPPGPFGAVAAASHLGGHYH
# Outline: as §1
# ETV1 = ETV1 (Homo sapiens, UniProt P50549 1-477)
# ETV1, sequence (P50549 whole entry): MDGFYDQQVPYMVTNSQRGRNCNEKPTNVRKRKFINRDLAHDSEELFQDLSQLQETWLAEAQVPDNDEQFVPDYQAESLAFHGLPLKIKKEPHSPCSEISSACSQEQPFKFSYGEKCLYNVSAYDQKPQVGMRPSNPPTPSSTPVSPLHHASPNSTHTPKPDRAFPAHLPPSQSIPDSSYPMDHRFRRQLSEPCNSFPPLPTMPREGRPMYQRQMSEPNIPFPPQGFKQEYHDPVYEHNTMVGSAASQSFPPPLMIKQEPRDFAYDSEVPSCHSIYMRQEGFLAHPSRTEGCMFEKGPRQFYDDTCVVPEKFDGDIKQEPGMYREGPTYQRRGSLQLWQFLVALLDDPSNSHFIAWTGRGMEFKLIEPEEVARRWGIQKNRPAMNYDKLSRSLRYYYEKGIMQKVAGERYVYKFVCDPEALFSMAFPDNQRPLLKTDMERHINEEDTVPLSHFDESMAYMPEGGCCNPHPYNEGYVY
# Outline: as §1
Sequence,binding signal (ELK1),binding signal (ERG),binding signal (EHF),binding signal (ETV5),binding signal (ELF4),binding signal (ELK4),binding signal (ELF3),binding signal (ERF),binding signal (ETV3L),binding signal (ETS2),binding signal (SPDEF),binding signal (ETV3),binding signal (ETV6),binding signal (ELF1),binding signal (SPIB),binding signal (FEV),binding signal (ETV1)
TGGGTG,"1.09 fold enrichment (6-mer frequency, TF over GST control)","1.01 fold enrichment (6-mer frequency, TF over GST control)","1.01 fold enrichment (6-mer frequency, TF over GST control)","1.02 fold enrichment (6-mer frequency, TF over GST control)","1.01 fold enrichment (6-mer frequency, TF over GST control)","1.07 fold enrichment (6-mer frequency, TF over GST control)","1.03 fold enrichment (6-mer frequency, TF over GST control)","1.06 fold enrichment (6-mer frequency, TF over GST control)","1.08 fold enrichment (6-mer frequency, TF over GST control)","1.07 fold enrichment (6-mer frequency, TF over GST control)","1.01 fold enrichment (6-mer frequency, TF over GST control)","1 fold enrichment (6-mer frequency, TF over GST control)","1.21 fold enrichment (6-mer frequency, TF over GST control)",,,,
TGGAAC,,"1.02 fold enrichment (6-mer frequency, TF over GST control)","1.04 fold enrichment (6-mer frequency, TF over GST control)","1.05 fold enrichment (6-mer frequency, TF over GST control)",,,"1.05 fold enrichment (6-mer frequency, TF over GST control)",,,,,,,"1 fold enrichment (6-mer frequency, TF over GST control)","1.04 fold enrichment (6-mer frequency, TF over GST control)","1.02 fold enrichment (6-mer frequency, TF over GST control)","1.04 fold enrichment (6-mer frequency, TF over GST control)"
